The record followed here is PubChem BioAssay (EPA / NIEHS).

The nature of assay [1]: ATG_RORE_CIS: Attagene CIS-FACTORIAL HepG2 Assay for human RAR-related Orphan Receptor Element (RORE) (AID 2282959). Particulars: HepG2 Attagene cis-factorial RORE reporter, mRNA; actives raise or lower the signal. The procedure, abridged:
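HepG2 cells carrying transiently transfected cis-regulated reporter units; RORE-driven reporter mRNA quantified 24 h post-dosing by RT-PCR, 6-FAM primer extension, HpaI digestion and capillary electrophoresis. Bidirectional fit versus DMSO.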

Assay [2] can be described thus: ATG_Sox_CIS: Attagene CIS-FACTORIAL HepG2 Assay for human SRY-box transcription factor (SOX) (AID 2282960). Particulars: HepG2 Attagene cis-factorial SOX reporter, mRNA; actives raise or lower the signal. Summed up:
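HepG2 cells transiently transfected with multiple cis-regulated reporter units, then dosed for 24 h. Reporter mRNA quantified by RT-PCR, fluorescent labelling, HpaI digestion and capillary electrophoresis; bidirectional fit versus DMSO.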

Assay [3] has as its target Transcription factor Sp1 (Homo sapiens) (UniProt P08047). Nature of the assay: ATG_Sp1_CIS: Attagene CIS-FACTORIAL HepG2 Assay for human Specificity Protein 1 (Sp1) (AID 2282961). Conditions: HepG2 Sp1 cis-reporter transcription, actives raise or lower the signal. Summed up: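 HepG2 cells transiently transfected with multiplexed cis-regulated reporter constructs, chemical exposure 24 h. Reporter mRNA quantified by RT-PCR with capillary electrophoresis; bidirectional fit relative to DMSO.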

Assay [4] is described as follows: ATG_SREBP_CIS: Attagene CIS-FACTORIAL HepG2 Assay for human Sterol Regulatory Element Binding (SREBP) (AID 2282962). Particulars: HepG2 Attagene cis-factorial SREBP reporter, mRNA; actives raise or lower the signal. The procedure, abridged:
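HepG2 cells transiently transfected with multiplexed cis-promoter reporter units sensing endogenous transcription factors; reporter mRNA measured 24 h after dosing by RT-PCR, 6-FAM labeling, HpaI digestion and capillary electrophoresis. Bidirectional fit versus DMSO.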

The target of assay [5] is Signal transducer and activator of transcription 3 (Homo sapiens) (UniProt P40763). Nature of the assay: ATG_STAT3_CIS: Attagene CIS-FACTORIAL HepG2 Assay for human Signal Transducer and Activator of Transcription 3 (STAT3) (AID 2282963). Particulars: HepG2, Attagene cis-factorial STAT3 reporter transcription; actives raise or lower the signal. Summed up:
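Transcript-level reporter assay. HepG2 transient MRTU transfection, 24 h exposure, fluorescence detection after RT-PCR and CE; DMSO baseline.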

Assay [6] in a line: ATG_TA_CIS: Attagene CIS-FACTORIAL HepG2 Assay for human TA Basal Promoter (AID 2282964). Particulars: HepG2 Attagene CIS-factorial TA basal promoter reporter; actives raise or lower the signal. Summed up:
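Fluorescence from labelled RT-PCR reporter fragments, separated by capillary electrophoresis, gives the signal. Cells: HepG2 transiently carrying multiple reporter units, 24 h chemical dosing. Gain or loss relative to DMSO.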

The nature of assay [7]: ATG_TAL_CIS: Attagene CIS-FACTORIAL HepG2 Assay for human TAL Basal Promoter (AID 2282966).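 Note: background control endpoint measuring basal TAL promoter reporter mRNA not a specific factor.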 Conditions: HepG2 Attagene cis-factorial TAL promoter reporter; actives raise or lower the signal. Summed up: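 In this cell-based multiplex, HepG2 liver cells bearing cis-promoter reporter constructs are dosed for 24 hours. Total RNA is reverse-transcribed and amplified, labelled fragments are sized by capillary electrophoresis, and signal changes are fitted bidirectionally versus DMSO.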

Assay [8] can be described thus: ATG_TGFb_CIS: Attagene CIS-FACTORIAL HepG2 Assay for human Transforming Growth Factor (TGF) (AID 2282967). Conditions: HepG2 Attagene CIS TGFb reporter, mRNA transcription; actives raise or lower the signal. Summed up: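 Bidirectional fitting relative to DMSO gave the endpoint. Underlying data: reporter mRNA from HepG2 cells carrying transiently transfected cis-regulated reporter constructs, harvested 24 h after dosing and analyzed by RT-PCR and capillary electrophoresis.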

A short description of assay [9]: ATG_VDRE_CIS: Attagene CIS-FACTORIAL HepG2 Assay for human Vitamin D Receptor Element (VDRE) (AID 2282968). Conditions: HepG2 VDRE cis-reporter transcription, actives raise or lower the signal. The procedure, abridged: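 RT-PCR/CE readout of reporter mRNA; HepG2, transient transfection, 24 h dosing; DMSO baseline; bidirectional analysis.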
Assay [10] concerns the target X-box-binding protein 1 (Homo sapiens) (UniProt P17861). In words: ATG_Xbp1_CIS: Attagene CIS-FACTORIAL HepG2 Assay for human X-box Binding Protein 1 (XBP1) (AID 2282972). Conditions: HepG2 XBP1 cis-element reporter, Attagene multiplex; actives raise or lower the signal. The procedure, abridged: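 HepG2 cells transiently transfected with multiple cis-element reporter units report endogenous TF activity; 24 h exposure, then reporter mRNA measured by RT-PCR, 6-FAM labelling, HpaI digestion and capillary electrophoresis. Bidirectional fitting versus DMSO.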

Assay [11] is described as follows: ATG_GAL4_TRANS: Attagene TRANS-FACTORIAL HepG2 Assay for GAL4 (Internal Marker) (AID 2282976; active = hit-call score of the fitted dose curve at least 0.9, where 1 is the maximum). Conditions: HepG2 Attagene TRANS GAL4 internal marker reporter. Summed up:
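RT-PCR/capillary electrophoresis readout of reporter mRNA. HepG2, transient MRTU transfection (GAL4-UAS reporters), 24 h compound exposure. Background-control endpoint, positive direction vs DMSO baseline.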

Assay [12] has as its target Glucocorticoid receptor (Homo sapiens) (UniProt P04150). In words: ATG_GR_TRANS: Attagene TRANS-FACTORIAL HepG2 Assay for human Glucocorticoid Receptor (GR) (AID 2282978; active = hit-call score of the fitted dose curve at least 0.9, where 1 is the maximum;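 note: activators score as hits since higher reporter transcript over DMSO is fitted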). Conditions: HepG2 Attagene TRANS GR reporter, mRNA transcription. The procedure, abridged:
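HepG2 cells transiently transfected with GAL4-UAS reporter units and exogenous GR-Gal4 chimera, dosed 24 h. Reporter mRNA by RT-PCR, FAM labeling, HpaI digest and capillary electrophoresis; gain-of-signal fit versus DMSO.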

Assay [13] deals with Bile acid receptor (Homo sapiens) (UniProt Q96RI1). In words: ATG_FXR_TRANS: Attagene TRANS-FACTORIAL HepG2 Assay for Farnesoid X Receptor (FXR) (AID 2282979; active = hit-call score of the fitted dose curve at least 0.9, where 1 is the maximum;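 note: hits raise reporter mRNA above DMSO so AC50 marks FXR activation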). Particulars: HepG2 Attagene TRANS FXR-GAL4 reporter transcription. The procedure, abridged:
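Read-out: fluorescent reporter transcripts quantified by capillary electrophoresis after RT-PCR of total RNA. Source cells were HepG2 transiently carrying chimeric NR-GAL4 plus GAL4-UAS reporter units, dosed 24 h. Activity fitted upward relative to DMSO baseline.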

Assay [14] is described as follows: ATG_TCF_b_cat_CIS: Attagene CIS-FACTORIAL HepG2 Assay for human T-Cell-Factor with beta-catenin (TCF/b-cat) (AID 2282965). Particulars: HepG2 TCF/beta-catenin cis-reporter transcription, actives raise or lower the signal. Summed up: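 Using capillary electrophoresis as the read-out, labelled reporter cDNA fragments from transiently transfected HepG2 were sized and quantified. Exposure lasted 24 hours; activity in either direction was referenced to DMSO.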

For assay [15], the target named is Nuclear receptor subfamily 1 group I member 3 (Homo sapiens) (UniProt Q14994). In words: ATG_CAR_TRANS: Attagene TRANS-FACTORIAL HepG2 Assay for human Constitutive Androstane Receptor (CAR) (AID 2282969; active = hit-call score of the fitted dose curve at least 0.9, where 1 is the maximum;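 note: activators raise reporter mRNA above DMSO so AC50 marks induction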). Particulars: HepG2 Attagene TRANS-FACTORIAL CAR reporter. The procedure, abridged:
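HepG2 cells transiently transfected with multiplexed GAL4-UAS reporter units expressing chimeric NR-Gal4 proteins; compound exposure 24 h. Reporter mRNA measured by RT-PCR, 6-FAM labelling, HpaI digestion and capillary electrophoresis; gain-of-signal fitted against DMSO baseline.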

A short description of assay [16]: ATG_M_19_TRANS: Attagene TRANS-FACTORIAL HepG2 Assay for M19 Transcription Factor (Internal Marker) (AID 2282974; active = hit-call score of the fitted dose curve at least 0.9, where 1 is the maximum). Conditions: HepG2 Attagene TRANS-FACTORIAL M19 internal marker reporter. Summed up:
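HepG2 transiently transfected with GAL4-UAS multiplex reporter constructs, exposed 24 h; reporter RNA quantified by RT-PCR, 6-FAM labeling, HpaI digestion and capillary electrophoresis; internal background marker fitted upward versus DMSO.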

The target of assay [17] is Estrogen-related receptor gamma (Homo sapiens) (UniProt P62508). In words: ATG_ERRg_TRANS: Attagene TRANS-FACTORIAL HepG2 Assay for human Estrogen-Related Receptor gamma (ERRg) (AID 2282977; active = hit-call score of the fitted dose curve at least 0.9, where 1 is the maximum;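 note: hits increase reporter signal over DMSO so potencies reflect activators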). Particulars: HepG2 Attagene TRANS reporter, ERRg transactivation. The procedure, abridged: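 Transfect HepG2 with multiple GAL4-UAS reporter transcription units; dose chemicals 24 h; isolate RNA, reverse-transcribe with oligo(dT), PCR-amplify, label with 6-FAM, digest with HpaI; size fragments by capillary electrophoresis. DMSO serves as negative control.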
Estrogen-related receptor gamma (Homo sapiens), sequence (P62508 whole entry, looked up, the tested form may be a part): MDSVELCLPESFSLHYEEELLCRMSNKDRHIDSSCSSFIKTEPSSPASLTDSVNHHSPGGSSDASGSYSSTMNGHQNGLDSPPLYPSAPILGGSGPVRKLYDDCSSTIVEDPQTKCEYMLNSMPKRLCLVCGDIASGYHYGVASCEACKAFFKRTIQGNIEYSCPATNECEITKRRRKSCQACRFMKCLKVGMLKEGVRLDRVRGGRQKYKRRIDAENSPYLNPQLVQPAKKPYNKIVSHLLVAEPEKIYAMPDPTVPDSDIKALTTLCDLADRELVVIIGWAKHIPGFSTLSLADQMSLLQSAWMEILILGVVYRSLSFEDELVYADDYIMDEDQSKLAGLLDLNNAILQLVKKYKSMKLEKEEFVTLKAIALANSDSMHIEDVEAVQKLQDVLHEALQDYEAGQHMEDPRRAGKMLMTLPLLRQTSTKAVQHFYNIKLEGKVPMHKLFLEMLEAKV

Assay [18] addresses Estrogen receptor (Homo sapiens) (UniProt P03372). In words: ATG_ERa_TRANS: Attagene TRANS-FACTORIAL HepG2 Assay for human Estrogen Receptor alpha (ERa) (AID 2282970; active = hit-call score of the fitted dose curve at least 0.9, where 1 is the maximum). Conditions: HepG2 Attagene TRANS ERa GAL4 reporter, mRNA. Summed up:
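After 24 h of compound treatment, RNA from HepG2 cells bearing transfected GAL4-UAS reporter constructs is converted to cDNA, amplified and fluorescently labelled. Capillary electrophoresis resolves the ERa-linked reporter; DMSO serves as negative control.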

Assay [19] has as its target Steroid hormone receptor ERR1 (Homo sapiens) (UniProt P11474). Nature of the assay: ATG_ERRa_TRANS: Attagene TRANS-FACTORIAL HepG2 Assay for human Estrogen-Related Receptor alpha (ERRa) (AID 2282971; active = hit-call score of the fitted dose curve at least 0.9, where 1 is the maximum). Particulars: HepG2 Attagene TRANS reporter, ERRa transactivation. The procedure, abridged:
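Transfected HepG2, 24 h dosing, ERRa-Gal4 chimera driving GAL4-UAS reporter. Readout: reporter mRNA via RT-PCR plus capillary electrophoresis (fluorescence). Positive direction vs DMSO control.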

Inconclusive results are not listed. The source made the active and inactive calls. Rule for the calls, unless noted: active = hit-call score of the fitted dose curve at least 0.9, where 1 is the maximum; inactive = score below 0.9.

Nuclear receptor subfamily 1 group I member 3 (Homo sapiens), sequence (Q14994 whole entry, looked up, the tested form may be a part): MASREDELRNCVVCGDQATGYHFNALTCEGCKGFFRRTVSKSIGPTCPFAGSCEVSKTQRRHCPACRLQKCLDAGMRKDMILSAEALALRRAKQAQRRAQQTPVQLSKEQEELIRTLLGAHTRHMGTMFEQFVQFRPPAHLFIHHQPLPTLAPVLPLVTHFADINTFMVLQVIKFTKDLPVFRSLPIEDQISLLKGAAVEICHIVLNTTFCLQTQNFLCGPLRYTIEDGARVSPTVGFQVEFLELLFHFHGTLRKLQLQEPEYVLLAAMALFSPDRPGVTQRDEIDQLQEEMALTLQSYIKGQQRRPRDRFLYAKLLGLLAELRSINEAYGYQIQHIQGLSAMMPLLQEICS
Transcription factor Sp1 (Homo sapiens), sequence (P08047 whole entry, looked up): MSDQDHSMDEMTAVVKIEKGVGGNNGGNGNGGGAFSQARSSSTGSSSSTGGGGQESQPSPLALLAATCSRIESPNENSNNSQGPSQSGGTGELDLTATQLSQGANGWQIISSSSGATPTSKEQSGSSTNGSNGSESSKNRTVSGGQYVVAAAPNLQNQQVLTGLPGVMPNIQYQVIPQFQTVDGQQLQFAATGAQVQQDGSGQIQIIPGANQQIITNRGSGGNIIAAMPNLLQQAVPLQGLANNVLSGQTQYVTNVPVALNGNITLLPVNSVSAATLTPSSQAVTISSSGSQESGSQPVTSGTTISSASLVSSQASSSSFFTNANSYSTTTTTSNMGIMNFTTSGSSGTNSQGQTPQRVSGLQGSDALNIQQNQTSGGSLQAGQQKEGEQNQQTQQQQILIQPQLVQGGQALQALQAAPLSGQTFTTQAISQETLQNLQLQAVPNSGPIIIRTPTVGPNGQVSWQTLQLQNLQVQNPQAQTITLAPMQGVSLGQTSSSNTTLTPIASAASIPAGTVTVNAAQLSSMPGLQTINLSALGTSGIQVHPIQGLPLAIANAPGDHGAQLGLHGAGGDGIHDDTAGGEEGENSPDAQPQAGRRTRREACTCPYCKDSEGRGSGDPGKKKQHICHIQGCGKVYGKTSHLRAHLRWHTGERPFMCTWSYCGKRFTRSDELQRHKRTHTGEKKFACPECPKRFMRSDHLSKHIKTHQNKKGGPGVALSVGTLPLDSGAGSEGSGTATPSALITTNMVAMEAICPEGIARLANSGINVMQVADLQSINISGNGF
Steroid hormone receptor ERR1 (Homo sapiens), sequence (P11474 whole entry, looked up, the tested form may be a part): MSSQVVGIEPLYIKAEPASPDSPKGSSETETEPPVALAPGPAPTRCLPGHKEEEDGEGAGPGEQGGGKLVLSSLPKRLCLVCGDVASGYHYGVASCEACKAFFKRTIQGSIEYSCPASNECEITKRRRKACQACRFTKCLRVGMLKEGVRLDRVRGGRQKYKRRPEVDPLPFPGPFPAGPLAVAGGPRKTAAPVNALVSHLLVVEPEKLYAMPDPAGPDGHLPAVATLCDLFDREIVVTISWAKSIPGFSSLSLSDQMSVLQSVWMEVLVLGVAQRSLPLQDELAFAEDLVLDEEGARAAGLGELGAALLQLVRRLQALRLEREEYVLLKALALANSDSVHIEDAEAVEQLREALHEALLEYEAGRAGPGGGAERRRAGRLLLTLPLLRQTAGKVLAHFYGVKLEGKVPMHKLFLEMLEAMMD
Estrogen receptor (Homo sapiens), sequence (P03372 whole entry, looked up, the tested form may be a part): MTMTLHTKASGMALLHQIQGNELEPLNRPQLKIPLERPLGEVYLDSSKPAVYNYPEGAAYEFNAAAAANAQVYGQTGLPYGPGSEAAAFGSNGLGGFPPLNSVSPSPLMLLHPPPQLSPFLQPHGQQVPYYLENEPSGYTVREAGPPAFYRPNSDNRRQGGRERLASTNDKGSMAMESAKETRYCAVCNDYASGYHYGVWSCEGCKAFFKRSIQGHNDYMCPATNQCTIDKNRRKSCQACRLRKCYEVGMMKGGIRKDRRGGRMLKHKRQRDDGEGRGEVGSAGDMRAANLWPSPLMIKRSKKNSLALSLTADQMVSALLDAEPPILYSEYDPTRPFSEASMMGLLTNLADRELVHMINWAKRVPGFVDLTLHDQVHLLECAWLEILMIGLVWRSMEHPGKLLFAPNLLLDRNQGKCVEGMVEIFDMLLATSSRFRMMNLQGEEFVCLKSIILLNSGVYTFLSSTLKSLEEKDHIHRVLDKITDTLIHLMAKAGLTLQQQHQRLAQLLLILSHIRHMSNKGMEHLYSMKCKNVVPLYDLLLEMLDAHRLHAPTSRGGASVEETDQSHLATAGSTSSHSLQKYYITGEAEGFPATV
Glucocorticoid receptor (Homo sapiens), sequence (P04150 whole entry, looked up, the tested form may be a part): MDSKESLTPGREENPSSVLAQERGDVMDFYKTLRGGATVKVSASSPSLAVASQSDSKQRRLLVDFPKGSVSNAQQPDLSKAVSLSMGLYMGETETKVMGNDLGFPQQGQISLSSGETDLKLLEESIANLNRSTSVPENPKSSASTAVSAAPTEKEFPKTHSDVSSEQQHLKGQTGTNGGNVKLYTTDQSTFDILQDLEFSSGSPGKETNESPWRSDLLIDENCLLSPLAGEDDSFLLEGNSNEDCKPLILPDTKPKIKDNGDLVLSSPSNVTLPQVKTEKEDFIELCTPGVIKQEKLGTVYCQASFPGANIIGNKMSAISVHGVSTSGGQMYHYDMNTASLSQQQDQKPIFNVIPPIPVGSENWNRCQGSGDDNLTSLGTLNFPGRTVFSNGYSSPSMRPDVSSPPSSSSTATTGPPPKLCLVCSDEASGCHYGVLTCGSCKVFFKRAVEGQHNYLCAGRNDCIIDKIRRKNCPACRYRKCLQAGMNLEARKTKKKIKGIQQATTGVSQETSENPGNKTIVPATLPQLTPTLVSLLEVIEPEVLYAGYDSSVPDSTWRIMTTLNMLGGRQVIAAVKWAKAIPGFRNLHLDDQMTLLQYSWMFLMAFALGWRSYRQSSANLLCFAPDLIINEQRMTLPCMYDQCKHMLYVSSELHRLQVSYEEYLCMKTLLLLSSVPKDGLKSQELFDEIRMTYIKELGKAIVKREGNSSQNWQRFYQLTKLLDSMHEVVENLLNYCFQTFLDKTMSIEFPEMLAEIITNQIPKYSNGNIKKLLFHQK
Signal transducer and activator of transcription 3 (Homo sapiens), sequence (P40763 whole entry, looked up): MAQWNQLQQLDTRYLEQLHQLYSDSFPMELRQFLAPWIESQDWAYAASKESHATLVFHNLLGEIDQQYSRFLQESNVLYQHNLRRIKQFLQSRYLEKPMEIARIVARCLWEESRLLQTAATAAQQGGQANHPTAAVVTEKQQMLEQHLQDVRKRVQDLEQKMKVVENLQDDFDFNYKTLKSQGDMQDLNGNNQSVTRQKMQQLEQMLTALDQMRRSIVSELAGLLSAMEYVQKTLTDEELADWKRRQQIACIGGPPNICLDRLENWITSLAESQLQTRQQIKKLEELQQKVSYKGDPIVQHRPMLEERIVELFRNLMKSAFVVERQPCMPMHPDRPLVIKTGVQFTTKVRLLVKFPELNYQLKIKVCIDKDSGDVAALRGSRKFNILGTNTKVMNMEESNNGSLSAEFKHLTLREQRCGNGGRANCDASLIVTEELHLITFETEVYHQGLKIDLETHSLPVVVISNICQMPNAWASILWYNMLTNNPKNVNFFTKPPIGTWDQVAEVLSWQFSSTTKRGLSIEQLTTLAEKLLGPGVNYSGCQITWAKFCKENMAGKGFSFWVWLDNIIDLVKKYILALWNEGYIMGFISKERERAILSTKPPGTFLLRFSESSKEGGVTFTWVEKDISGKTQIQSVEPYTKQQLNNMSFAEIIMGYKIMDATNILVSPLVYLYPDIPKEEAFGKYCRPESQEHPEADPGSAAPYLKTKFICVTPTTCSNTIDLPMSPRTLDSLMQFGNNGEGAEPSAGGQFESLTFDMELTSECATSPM
Bile acid receptor (Homo sapiens), sequence (Q96RI1 whole entry, looked up, the tested form may be a part): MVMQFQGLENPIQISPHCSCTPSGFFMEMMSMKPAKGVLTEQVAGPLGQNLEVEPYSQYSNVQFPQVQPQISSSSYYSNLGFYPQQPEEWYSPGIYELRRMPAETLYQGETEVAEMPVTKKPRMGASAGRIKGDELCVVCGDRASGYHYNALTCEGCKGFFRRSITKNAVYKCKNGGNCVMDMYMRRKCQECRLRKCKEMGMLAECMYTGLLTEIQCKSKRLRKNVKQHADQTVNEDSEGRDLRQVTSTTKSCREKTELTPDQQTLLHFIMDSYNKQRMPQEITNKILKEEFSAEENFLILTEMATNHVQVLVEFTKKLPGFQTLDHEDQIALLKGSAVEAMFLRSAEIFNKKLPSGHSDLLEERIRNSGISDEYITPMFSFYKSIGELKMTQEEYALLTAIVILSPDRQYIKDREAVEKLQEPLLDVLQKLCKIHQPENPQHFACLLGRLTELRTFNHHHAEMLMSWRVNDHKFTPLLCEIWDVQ
X-box-binding protein 1 (Homo sapiens), sequence (P17861 whole entry, looked up): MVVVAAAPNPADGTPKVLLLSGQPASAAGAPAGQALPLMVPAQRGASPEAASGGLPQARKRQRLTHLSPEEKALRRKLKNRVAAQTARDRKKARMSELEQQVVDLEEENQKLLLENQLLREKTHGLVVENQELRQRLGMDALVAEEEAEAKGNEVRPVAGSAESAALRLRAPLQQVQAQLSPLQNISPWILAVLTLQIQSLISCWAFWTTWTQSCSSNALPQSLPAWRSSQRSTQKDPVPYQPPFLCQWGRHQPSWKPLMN

Take `CC(C)[N+](=O)[O-]`: the outcome in assay [1], in [2], in assay [3], in assay [4], in assay [5] and in [6] was inactive. The outcome in assay [7], in assay [8], in assay [9], in assay [10], in assay [11] and in assay [12] was inactive. Also, in assay [13], the compound was classed as inactive.

Turning to `CS(=O)(=O)c1ccc(C(=O)C2C(=O)CCCC2=O)c(Cl)c1COCC(F)(F)F`, the result in assay [1], in assay [3], in assay [4], in assay [5], in [6] and in assay [14] was inactive. For the same compound, the call in assay [7], in assay [8], in [9], in assay [15], in [10] and in [16] was inactive. The call in assay [11], in [17] and in assay [12] was inactive.

The term AC50 denotes the concentration at which the activity in the assay is half-maximal. As for `N#CCCC(Br)(C#N)CBr` (configuration not stated), the compound was called inactive in assay [1], in assay [4], in [5], in assay [6], in [7] and in assay [8]. Further, the call in [18], in assay [19], in [16], in [12] and in [13] was inactive. Also, the AC50 in assay [2] is 49.4 µM (active); in [3], 49.2 µM (active); in [10], 57.9 µM (active).

In the case of `N#CS`, the compound was called inactive in assay [1], in [2], in assay [3], in assay [4], in assay [5] and in [6]. Also, the compound was called inactive in [7], in assay [8], in assay [10], in assay [11] and in assay [12].

Turning to `O=NN1CCOCC1`, the result in [1], in assay [3], in assay [4], in assay [5], in assay [6] and in assay [14] was inactive. The compound was classed as inactive in assay [7], in [8], in assay [9], in assay [18], in [10] and in assay [11].

Take `CN(N=O)c1ccc([N+](=O)[O-])cc1`: the compound was called inactive in [1], in [3], in assay [4], in [5], in [6] and in assay [14]. The outcome in assay [7], in assay [8], in [9], in assay [15], in assay [18] and in assay [10] was inactive. Besides, the compound was called inactive in assay [16] and in [13].

Turning to `OC(c1ccc(Cl)cc1)(c1ccc(Cl)cc1)c1cccnc1`, the compound was classed as inactive in [1], in assay [2], in assay [3], in [4], in [5] and in [6]. Further, the call in [7], in assay [8], in assay [9], in [18], in [10] and in [16] was inactive. The compound was classed as inactive in assay [11] and in assay [13].

On to `C[C@]12CC[C@@H](O)C[C@@H]1CC[C@@H]1[C@@H]2CC[C@]2(C)C(=O)CC[C@@H]12`, for which the compound was called inactive in assay [1], in assay [2], in [3], in assay [4], in assay [5] and in assay [6]. Moreover, the outcome in assay [7], in [8], in assay [19], in assay [10], in assay [16] and in assay [11] was inactive. In [12], the compound was called inactive.

On to `CCOc1ccc(N)cc1`, for which the compound was called inactive in assay [1], in assay [2], in assay [3], in assay [4], in [5] and in assay [6]. Moreover, the compound was called inactive in assay [7], in assay [8], in assay [9], in assay [18], in assay [19] and in assay [10]. In addition, in [17], the call was inactive.

For `C1CN2CCN1CC2`, the result in assay [1], in assay [3], in [4], in [5], in assay [6] and in [14] was inactive. The call in assay [7], in assay [8], in assay [9], in assay [15], in assay [10] and in assay [16] was inactive. Further, the result in assay [11] was inactive.
